CaV13 ICDI inh: Primary screen for inhibitors of IQ motif and Ca2+-dependent inactivation inhibitor domain binding in CACNA1D, Förster resonance energy transfer in living cells, … | AID 743397 | 340,000 compounds, 0.098% hits | HEK cells, CFP/YFP FRET ICDI-IQ, plate reader, 10 min; percent FRET-ratio fall versus neutral wells | inhibition, % at 12.3 µM;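 active = mean replicate inhibition of at least 30% and at least 1% of replicates passing that level; inconclusive = only one of the two criteria is met; inactive = neither criterion is met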
IDE act: human IDE activators in live cells, primary screen, fluorescence polarization, HEK cells, FAbeta-B substrate; Insulin-degrading enzyme (Homo sapiens), P14735; FAbeta-B cleavage; 0% vehicle, 100% cell-free pure enzyme wells; activation, % at 5.96 µM; 340,000 compounds, 0.073% hits;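 active = activation above the mean of all tested compounds plus 3 SD, set per screening campaign, cut at about 17% in these data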
PfM18AAP inh: PfM18AAP inhibitors, malaria aminopeptidase, primary screen, biochemical, QFRET, recombinant enzyme; inhibition, % at 7.35 µM; M18 aspartyl aminopeptidase (Plasmodium falciparum 3D7); 290,000 compounds, 1.2% hits; H-Glu-NHMec fluorogenic cleavage;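 active = inhibition above the campaign mean inhibition over all tested compounds plus 3 SD, cut at about 28% in these data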
ALR H2O2 inh: inhibitors of human ALR sulfhydryl oxidase, primary screen, biochemical, H2O2 detection, HRP-luminol luminescence, single point. FAD-linked sulfhydryl oxidase ALR (Homo sapiens), P55789. purified ALR, DTT oxidation. inhibition, % (test concentration not listed). 290,000 compounds, 3.8% hits;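 active = mean replicate inhibition above about 79%, with every replicate also reaching it, limit read from the data; inconclusive = only one of the two criteria met; inactive = mean below limit and not every replicate reaching it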
Target sequence (P55789 whole entry, looked up): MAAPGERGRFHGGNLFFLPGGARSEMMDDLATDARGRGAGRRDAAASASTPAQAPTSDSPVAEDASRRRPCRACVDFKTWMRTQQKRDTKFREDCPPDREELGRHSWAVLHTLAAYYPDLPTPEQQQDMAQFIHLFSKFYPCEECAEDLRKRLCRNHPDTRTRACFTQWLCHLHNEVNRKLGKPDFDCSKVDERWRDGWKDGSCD
IDE inh: human IDE inhibitors in live cells, primary screen, fluorescence polarization, HEK cells, FAbetaB substrate. FAbetaB cleavage. inhibition, % at 5.59 µM. 320,000 compounds, 0.41% hits. AID 434962, 2010;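 active = percent inhibition above the average of all tested compounds plus 3 SD, set per screening campaign, cut at about 16% in these data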;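 also: IDE supplied by intact live HEK cells; FP after avidin binding of uncleaved biotin substrate so inhibition keeps polarization high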
PolyA inh: polyadenylation inhibitors in yeast reporter cells, primary screen, luminescence, S. cerevisiae; 300,000 compounds, 0.02% hits; activity score, % at 12 µM; AID 1875, 2009; S. cerevisiae SKY197-pL101 polyadenylation reporter, beta-gal luminescence; efflux-impaired pdr1/pdr3 knockout yeast; score 100 = 6 SD above DMSO;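 active = lowest replicate activity score at least 50, where 100 means six control SD above control mean; inconclusive = lowest score under 50 but half or more replicates reach 50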;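 also: yeast exposed to compound for 9 h at 30 °C; higher score means more reporter readthrough which indicates perturbed polyadenylation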
A number is an active result; i = inactive; ? = inconclusive; nt = no result shown. This is a sample that favours compounds with a hit; in the whole collection about 4.1% have one here.

SMILES	CaV13 ICDI inh	IDE act	PfM18AAP inh	ALR H2O2 inh	IDE inh	PolyA inh
Nc1c(Cl)cc(-c2csc(NC(CO)c3nc4ccccc4n3CCOCCO)n2)cc1Cl (centres undefined)	i	i	nt	i	i	i
Cc1cc(OC(C)C(=O)N(Cc2ccco2)C2CCS(=O)(=O)C2)cc(C)c1Cl (centres undefined)	nt	i	i	i	i	i
Cc1cccc(NC(=O)CC2SC(=O)N(c3ccccc3)C2=O)c1 (centres undefined)	nt	i	i	98.2	i	i
CC(C)Oc1ccc(CCC(=O)N/N=C/c2ccc3c(c2)OCO3)cc1	i	i	i	i	i	i
Fc1ccc(-n2c(Cn3nnc4ccccc43)n[nH]c2=S)cc1	i	i	30	i	i	i
NC(=O)c1cc(N)ccc1N1CCCCC1	i	nt	i	99	i	i
CN(C)S(=O)(=O)N1CCN(c2cccc(Cl)c2)CC1	i	i	i	i	i	i
Cc1ccccc1-n1c(-c2csc(C)c2C)n[nH]c1=S	i	i	i	i	i	i
CN1CCN(NC(=O)CN2C(=O)/C(=C/c3c(Cl)cccc3Cl)SC2=S)CC1	i	i	i	nt	i	i
NC(=O)c1c(NC(=O)c2ccc(F)cc2Cl)sc2c1CCC2	i	i	i	93	i	i
CN(CC(=O)Nc1ccc(N2CCOCC2)cc1)C(=O)c1cccc(Cl)c1Cl	i	i	nt	i	i	i
CSc1sccc1/C=C(/C#N)C(=O)c1ccco1	i	i	31.2	i	i	i
S=C(Nc1ccc(Nc2ccccc2)cc1)N1CCN(c2ncccn2)CC1	i	i	i	98.3	i	i
Cc1ccc(CNC(=O)c2cc3c(-c4ccc(Cl)cc4)nn(C)c3s2)o1	i	i	i	80	i	i
COc1ccc(N2CCN(CC(=O)Nc3cccc(S(=O)(=O)N4CCOCC4)c3)CC2)cc1	i	i	i	77.6	i	i
CC(=O)N1CCN(C(=S)c2ccc(N(C)C)cc2)CC1	i	i	i	98	i	i
Cc1cc(/C=C(/C#N)c2nc3ccccc3[nH]2)c(C)n1-c1ccccc1C(=O)O	i	i	i	i	i	i
COC(=O)C1=C(C)N(Cc2ccccc2C(F)(F)F)C(=NCc2cccc(C(F)(F)F)c2)NC1CCc1ccccc1 (centres undefined)	i	nt	nt	nt	nt	nt
CN(C)c1ccc(/C=C/CNC[C@H]2O[C@@H](n3ccc(N)nc3=O)[C@H](O)[C@@H]2O)cc1	i	nt	nt	nt	nt	nt
Cc1ccnc(Nc2nc(-c3ccc(O)cc3)cs2)c1	i	i	i	i	i	i
CCc1cc(-c2n[nH]c(=S)n2C(C)c2ccccc2)cs1 (centres undefined)	i	i	i	94	i	i
Cc1cc(C(=O)NN=C2CCCC2)c2ccccc2n1	i	i	nt	nt	i	i
CSc1nc2ccc(NC(=O)c3cc4ccccc4o3)cc2s1	i	i	i	i	i	i
O=C(COc1cccc(C(F)(F)F)c1)Nc1nnc(C2CC2)s1	i	i	nt	i	i	nt
Cc1ccc(NC(=O)CS(=O)CC(=O)Nc2ccccc2-c2ccc(C)o2)cc1 (centres undefined)	i	i	i	99.1	i	i
SMILES	CaV13 ICDI inh	IDE act	PfM18AAP inh	ALR H2O2 inh	IDE inh	PolyA inh
Cc1cccc(Nc2nc(N)nc(CCl)n2)c1C	i	nt	i	90.6	i	i
O=C(c1ccc(Cl)cc1)N1CCN(c2ccc(F)cc2)CC1	i	i	i	i	i	i
O=C(Nc1ccccc1N1CCCC1)C1CC(=O)N(Cc2ccccc2)C1 (centres undefined)	i	i	nt	97	i	i
COc1ccc(S(=O)(=O)N(C)c2ccc(C(=O)N3CCCCC3)cc2)cc1	i	i	i	i	i	i
CC(=O)Oc1ccc2c(C)cc(=O)oc2c1	i	i	i	i	i	i
CN(C)c1ccc(C(=O)NC2(N3CCC3=O)CCCC2)cc1	i	i	i	100	i	i
O=C(CCN1CCOCC1)c1ccc(Cl)cc1	i	i	i	96	i	i
CCOC(=O)Cc1csc(NC(=O)CSC2=NCCS2)n1	i	i	i	99	i	i
Cc1nn(Cc2ccc(Cl)cc2Cl)c(C)c1NC(=O)c1ccc(COc2cc(Cl)ccc2Cl)o1	i	i	i	i	i	i
COCCn1c(C)cc(C(=O)COC(=O)c2ccc3ncsc3c2)c1C	i	i	i	i	i	i
CCC1/C(=N\O)CC(c2ccco2)NC1c1ccco1 (centres undefined)	nt	i	i	i	i	i
Cc1cc(C)n(CC(O)CN2c3ccccc3Sc3ccccc32)n1 (centres undefined)	i	i	i	99	i	i
Cc1nc(N=Nc2ccc(O)cc2)n[nH]1	i	i	i	94	i	i
O=C(c1ccc(Cl)cc1)c1ccccc1C(=O)N1CCOCC1	i	i	i	i	i	i
Cc1cc(OCC(=O)N2CCOCC2)ccc1NC(=O)c1ccccc1C	nt	i	i	i	i	i
Cc1cccc(N2CCN(C(=S)c3ccccc3)CC2)c1	i	i	i	i	i	i
CSc1cccc(-n2cc(-c3ccc4c(c3)OCO4)[nH]c2=O)c1	nt	i	28.6	i	i	i
COc1ccc(CNC(=S)N/N=C/c2ccc(OC)c(OC)c2)cc1	nt	i	i	i	i	i
O=C1c2ccccc2C(Nc2ccc3c(c2)OCCO3)N1Cc1ccc2c(c1)OCO2 (centres undefined)	i	i	i	98	i	i
CCOC(=O)c1ccc(N2C(=O)CC(Sc3nnc(C)s3)C2=O)cc1 (centres undefined)	nt	i	i	91	i	i
COc1ccc(NC(=O)CS(=O)CC(=O)Nc2ccc(OC)c(OC)c2)cc1 (centres undefined)	i	i	i	86.8	i	i
O=[N+]([O-])C(=C1Nc2ccccc2N1)/C(Cl)=C(/Cl)Br	i	i	i	88.9	i	i
C[n+]1cccc2ccc3c(c21)OC(N)=C(C#N)C3c1ccccc1 (centres undefined)	i	nt	i	i	i	i
CC(C)C(=O)N1CCCC1(C)C(=O)N(C)Cc1cccc2ccccc12 (centres undefined)	i	nt	nt	nt	nt	nt
O=C(CC(SCc1ccco1)c1ccc(O)cc1)c1cccs1 (centres undefined)	i	i	i	96	i	i
CCN1CCN(C2=C(NS(=O)(=O)c3ccccc3)C(=O)c3ccccc3C2=O)CC1	i	i	30	i	i	i
C=CCn1c(SCC#N)nc2sc(CC)cc2c1=O	i	i	i	nt	i	i
O=C1CCCN1CCCNC(=S)Nc1ccc(Nc2ccccc2)cc1	i	i	i	99	i	i

High-throughput results: PubChem BioAssay, several laboratories
